Test results published in PubChem BioAssay AID1159580 (chemical genetic matrix, 2015).
Screen size: about 5,500 compounds; about 2,000 (36%) were called active. Not shown: some 18% with an inconclusive outcome. Cut-off read from the data, not from the text of the source: active = normalized growth mostly below about 0.91 (no sharp cut-off); inconclusive = no clear call, values can overlap the other calls; inactive = mostly above about 0.92. The list shows a part of the results.

Test: chemical genetic growth profiling, strain panel (AID 1159580);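 note: tested at 20 µM; growth read once vehicle control cultures reached saturation at 30 °C; 1 = growth at the plate median or of vehicle wells; lower values mean less growth of the strain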
Details: growth OD
[1] = S. cerevisiae deletion strains, locus YAR019C, strain CDC15, stronger effect = lower value
[2] = S. cerevisiae deletion strains, locus YBL105C, strain PKC1, stronger effect = lower value
[3] = S. cerevisiae deletion strains, locus YBR135W, strain CKS1, stronger effect = lower value
[4] = S. cerevisiae deletion strains, locus YBR136W, strain MEC1, stronger effect = lower value
[5] = S. cerevisiae deletion strains, locus YBR160W, strain CDC28, stronger effect = lower value
[6] = S. cerevisiae deletion strains, locus YDL017W, strain CDC7, stronger effect = lower value
[7] = S. cerevisiae deletion strains, locus YDL028C, strain MPS1, stronger effect = lower value
[8] = S. cerevisiae deletion strains, locus YDL101C, strain DUN1, stronger effect = lower value
[9] = S. cerevisiae deletion strains, locus YDL108W, strain KIN28, stronger effect = lower value
[10] = S. cerevisiae deletion strains, locus YDL132W, strain cdc53, stronger effect = lower value
[11] = S. cerevisiae deletion strains, locus YDL214C, strain PRR2, stronger effect = lower value
[12] = S. cerevisiae deletion strains, locus YDR052C, strain DBF4, stronger effect = lower value
[13] = S. cerevisiae deletion strains, locus YDR054C, strain cdc34, stronger effect = lower value
[14] = S. cerevisiae deletion strains, locus YDR226W, strain ADK1, stronger effect = lower value
[15] = S. cerevisiae deletion strains, locus YDR477W, strain SNF1, stronger effect = lower value
[16] = S. cerevisiae deletion strains, locus YER123W, strain YCK3, stronger effect = lower value
[17] = S. cerevisiae deletion strains, locus YER133W, strain GLC7, stronger effect = lower value
[18] = S. cerevisiae deletion strains, locus YFL009W, strain cdc4, stronger effect = lower value
[19] = S. cerevisiae deletion strains, locus YFL029C, strain CAK1, stronger effect = lower value
[20] = S. cerevisiae deletion strains, locus YFR003C, strain YPI1, stronger effect = lower value
[21] = S. cerevisiae deletion strains, locus YFR019W, strain FAB1, stronger effect = lower value
[22] = S. cerevisiae deletion strains, locus YFR028C, strain CDC14, stronger effect = lower value
[23] = S. cerevisiae deletion strains, locus YGR040W, strain KSS1, stronger effect = lower value
[24] = S. cerevisiae deletion strains, locus YGR052W, strain FMP48, stronger effect = lower value
[25] = S. cerevisiae deletion strains, locus YGR092W, strain DBF2, stronger effect = lower value
[26] = S. cerevisiae deletion strains, locus YHR030C, strain SLT2, stronger effect = lower value
[27] = S. cerevisiae deletion strains, locus YHR079C, strain IRE1, stronger effect = lower value
[28] = S. cerevisiae deletion strains, locus YHR082C, strain KSP1, stronger effect = lower value
[29] = S. cerevisiae deletion strains, locus YHR205W, strain SCH9, stronger effect = lower value
[30] = S. cerevisiae deletion strains, locus YIL147C, strain SLN1, stronger effect = lower value
[31] = S. cerevisiae deletion strains, locus YJL095W, strain BCK1, stronger effect = lower value
[32] = S. cerevisiae deletion strains, locus YJL128C, strain PBS2, stronger effect = lower value
[33] = S. cerevisiae deletion strains, locus YJL157C, strain FAR1, stronger effect = lower value
[34] = S. cerevisiae deletion strains, locus YJR016C, strain ILV3, stronger effect = lower value
[35] = S. cerevisiae deletion strains, locus YJR066W, strain TOR1 (second series), stronger effect = lower value
[36] = S. cerevisiae deletion strains, locus YJR066W, strain TOR1, stronger effect = lower value
[37] = S. cerevisiae deletion strains, locus YKL048C, strain ELM1, stronger effect = lower value
[38] = S. cerevisiae deletion strains, locus YKL067W, strain YNK1, stronger effect = lower value
[39] = S. cerevisiae deletion strains, locus YKL101W, strain HSL1, stronger effect = lower value
[40] = S. cerevisiae deletion strains, locus YKL193C, strain SDS22, stronger effect = lower value
[41] = S. cerevisiae deletion strains, locus YKL203C, strain TOR2, stronger effect = lower value
[42] = S. cerevisiae deletion strains, locus YLR113W, strain HOG1, stronger effect = lower value
[43] = S. cerevisiae deletion strains, locus YLR133W, strain CKI1, stronger effect = lower value
[44] = S. cerevisiae deletion strains, locus YLR403W, strain SFP1, stronger effect = lower value
[45] = S. cerevisiae deletion strains, locus YML070W, strain DAK1, stronger effect = lower value
[46] = S. cerevisiae deletion strains, locus YMR001C, strain CDC5, stronger effect = lower value
[47] = S. cerevisiae deletion strains, locus YMR205C, strain PFK2 (second series), stronger effect = lower value
[48] = S. cerevisiae deletion strains, locus YMR277W, strain FCP1, stronger effect = lower value
[49] = S. cerevisiae deletion strains, locus YNL006W, strain LST8, stronger effect = lower value
[50] = S. cerevisiae deletion strains, locus YNL020C, strain ARK1, stronger effect = lower value
[51] = S. cerevisiae deletion strains, locus YNL161W, strain CBK1, stronger effect = lower value
[52] = S. cerevisiae deletion strains, locus YNL183C, strain NPR1, stronger effect = lower value
[53] = S. cerevisiae deletion strains, locus YNL207W, strain RIO2, stronger effect = lower value
[54] = S. cerevisiae deletion strains, locus YNL222W, strain SSU72, stronger effect = lower value
[55] = S. cerevisiae deletion strains, locus YNL307C, strain MCK1 (second series), stronger effect = lower value
[56] = S. cerevisiae deletion strains, locus YOL078W, strain AVO1, stronger effect = lower value
[57] = S. cerevisiae deletion strains, locus YOL136C, strain PFK27, stronger effect = lower value
[58] = S. cerevisiae deletion strains, locus YOR061W, strain CKA2, stronger effect = lower value
[59] = S. cerevisiae deletion strains, locus YOR119C, strain RIO1, stronger effect = lower value
[60] = S. cerevisiae deletion strains, locus YOR231W, strain MKK1, stronger effect = lower value
[61] = S. cerevisiae deletion strains, locus YOR329C, strain SCD5, stronger effect = lower value
[62] = S. cerevisiae deletion strains, locus YPL031C, strain PHO85, stronger effect = lower value
[63] = S. cerevisiae deletion strains, locus YPL153C, strain RAD53, stronger effect = lower value
[64] = S. cerevisiae deletion strains, locus YPL204W, strain HRR25, stronger effect = lower value
[65] = S. cerevisiae deletion strains, locus YPL209C, strain IPL1, stronger effect = lower value
[66] = S. cerevisiae deletion strains, locus YPL256C, strain CLN2, stronger effect = lower value
[67] = S. cerevisiae deletion strains, locus YPR025C, strain CCL1, stronger effect = lower value
[68] = S. cerevisiae deletion strains, locus YPR106W, strain ISR1, stronger effect = lower value
[69] = S. cerevisiae deletion strains, locus YPR111W, strain DBF20, stronger effect = lower value
[70] = S. cerevisiae deletion strains, strain NNK1, stronger effect = lower value
[71] = S. cerevisiae deletion strains, strain TSCII, stronger effect = lower value

Measured: normalized growth

Cc1cc(C)cc(Sc2ccc3nnc(-c4ccccc4)n3n2)c1
inactive: [1] 0.983 | [2] 0.988 | [3] 0.984 | [4] 0.977 | [5] 0.988 | [6] 0.986 | [7] 1 | [8] 0.973 | [9] 0.993 | [10] 0.977 | [11] 0.998 | [12] 0.986 | [13] 0.975 | [14] 0.982 | [15] 0.99 | [16] 0.972 | [17] 0.978 | [18] 0.979 | [19] 0.984 | [20] 0.991 | [21] 0.962 | [22] 0.987 | [23] 0.991 | [24] 1.09 | [25] 0.977 | [26] 1.08 | [27] 1.07 | [28] 1.07 | [29] 0.988 | [30] 1 | [31] 1.06 | [32] 0.933 | [33] 0.982 | [34] 0.979 | [35] 0.942 | [36] 1.11 | [37] 0.979 | [38] 0.999 | [39] 0.986 | [40] 0.983 | [41] 1.06 | [42] 0.978 | [43] 0.998 | [44] 1 | [45] 0.983 | [46] 0.981 | [47] 0.997 | [48] 0.986 | [49] 0.998 | [50] 1 | [51] 0.986 | [52] 1.1 | [53] 0.989 | [54] 0.983 | [55] 0.995 | [56] 0.992 | [57] 0.995 | [58] 0.986 | [59] 0.993 | [60] 1.05 | [61] 0.985 | [62] 0.978 | [63] 0.944 | [64] 0.965 | [65] 0.985 | [66] 1.04 | [67] 0.984 | [68] 0.977 | [69] 0.982 | [70] 0.98 | [71] 0.982

O=C(CCc1nc(-c2ccc(Cl)cc2)no1)NNS(=O)(=O)c1cc(Cl)c(Cl)cc1Cl
inactive: S. cerevisiae deletion strains, locus YAL013W, strain DEP1, stronger effect = lower value 1.01 | S. cerevisiae deletion strains, locus YBR229C, strain ROT2, stronger effect = lower value 1.01 | S. cerevisiae deletion strains, locus YCL061C, strain MRC1, stronger effect = lower value 1.01 | [8] 1.03 | S. cerevisiae deletion strains, locus YDL134C, strain PPH21, stronger effect = lower value 1 | S. cerevisiae deletion strains, locus YDR150W, strain NUM1, stronger effect = lower value 0.998 | S. cerevisiae deletion strains, locus YEL061C, strain CIN8, stronger effect = lower value 0.961 | S. cerevisiae deletion strains, locus YGR078C, strain PAC10, stronger effect = lower value 1.02 | [26] 0.98 | S. cerevisiae deletion strains, locus YHR087W, strain rtc3, stronger effect = lower value 0.958 | S. cerevisiae deletion strains, locus YJR043C, strain POL32, stronger effect = lower value 0.999 | S. cerevisiae deletion strains, locus YJR075W, strain HOC1, stronger effect = lower value 0.994 | S. cerevisiae deletion strains, locus YLR039C, strain RIC1, stronger effect = lower value 0.971 | S. cerevisiae deletion strains, locus YLR058C, strain SHM2 (second series), stronger effect = lower value 1.01 | S. cerevisiae deletion strains, locus YLR085C, strain ARP6, stronger effect = lower value 1 | S. cerevisiae deletion strains, locus YLR262C, strain YPT6, stronger effect = lower value 1.03 | S. cerevisiae deletion strains, locus YML094W, strain GIM5, stronger effect = lower value 0.968 | S. cerevisiae deletion strains, locus YMR219W, strain ESC1, stronger effect = lower value 1 | S. cerevisiae deletion strains, locus YMR263W, strain SAP30, stronger effect = lower value 1.01 | S. cerevisiae deletion strains, locus YNL153C, strain GIM3, stronger effect = lower value 1 | S. cerevisiae deletion strains, locus YNL298W, strain CLA4 (second series), stronger effect = lower value 0.993 | S. cerevisiae deletion strains, locus YNL322C, strain KRE1, stronger effect = lower value 1.02 | S. cerevisiae deletion strains, locus YNR030W, strain Alg12, stronger effect = lower value 1.03 | S. cerevisiae deletion strains, locus YOL006C, strain TOP1, stronger effect = lower value 1.02 | S. cerevisiae deletion strains, locus YPL055C, strain LGE1, stronger effect = lower value 0.973 | S. cerevisiae deletion strains, locus YPL241C, strain CIN2, stronger effect = lower value 1.04 | S. cerevisiae deletion strains, locus YPR135W, strain CTF4, stronger effect = lower value 1.03 | S. cerevisiae strains, strain wild type, stronger effect = lower value 1

CC(=O)c1ccc(Cl)c(NS(=O)(=O)c2cc(Cl)c(Cl)cc2Cl)c1
active: [5] 0.886 | [7] 0.89 | [14] 0.897 | [18] 0.881 | [26] 0.317 | [42] 0.648 | [54] 0.884 | [66] 0.664 | [69] 0.858
inactive: [1] 0.906 | [2] 0.925 | [3] 0.91 | [4] 0.914 | [6] 0.925 | [8] 0.95 | [9] 0.905 | [10] 0.9 | [11] 0.868 | [12] 0.933 | [13] 0.909 | [15] 0.799 | [16] 0.794 | [17] 0.875 | [19] 0.898 | [20] 0.917 | [21] 0.881 | [22] 0.895 | [23] 0.805 | [24] 0.781 | [25] 0.631 | [27] 0.697 | [28] 0.735 | [29] 0.801 | [30] 0.904 | [31] 0.636 | [32] 0.835 | [33] 0.877 | [34] 0.921 | [35] 0.811 | [36] 0.719 | [37] 0.843 | [38] 0.864 | [39] 0.814 | [40] 0.906 | [41] 0.905 | [43] 0.865 | [44] 0.826 | [45] 0.811 | [46] 0.899 | [47] 0.905 | [48] 0.885 | [49] 0.925 | [50] 0.829 | [51] 0.921 | [52] 0.819 | [53] 0.906 | [55] 0.786 | [56] 0.9 | [57] 0.789 | [58] 0.744 | [59] 0.832 | [60] 0.704 | [61] 0.923 | [62] 0.788 | [63] 0.768 | [64] 0.763 | [65] 0.916 | [67] 0.912 | [68] 0.904 | [70] 0.894 | [71] 0.898
